Sampled rows, rich in hits. Any-hit rate of the full collection: about 12%.
VP16 counter: VP16 counterscreen qHTS for inhibitors of ROR gamma transcriptional activity. AID 2546, 2010. 3.5% of 310,000 active. Potency, µM (highest dose often 53.6 µM), for the others: at the top dose activity, negative = inhibition, hits mostly inhibitors. Drosophila S2 Gal4-VP16 UAS-luciferase, luminescence, 20 h;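 also: Gal4-VP16 expression switched on by copper sulfate through the metallothionein promoter; nearly all actives have a fitted effect of over 50% in size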
Sfp inh: qHTS Assay for Inhibitors of Bacillus subtilis Sfp phosphopantetheinyl transferase (PPTase); AID 1490, 2009; Potency, µM, without a hit: largest response in the series, negative = inhibition, usual class: inhibitors; 3.5% of 310,000 active; 4'-phosphopantetheinyl transferase ffp (Bacillus subtilis), Q9F4F7; Biochemical Sfp PPTase activity, qHTS;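 also: the enzyme is Sfp with the accession as filed and its product quenches rhodamine fluorescence; 0% = enzyme reaction without inhibitor and -100% = no enzyme wells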
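Fluorescence-quenching assay with 15 nM Sfp, 5 uM rhodamine-CoA and 12.5 uM BHQ-2-labelled ybbR peptide in pH 7.6 Hepes/MgCl2 buffer. Enzyme was pre-incubated with compound for 15 min at room temperature. Rate was taken from the 30-min fluorescence change (525/598 nm).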
RORg inh: qHTS for inhibitors of ROR gamma transcriptional activity; Nuclear receptor ROR-gamma (Mus musculus), P51450; Drosophila S2 Gal4-RORgamma UAS-luciferase reporter, 20 h; 5.4% of 310,000 active; Potency, µM (highest dose often 53.6 µM), without a hit: top-dose activity change, negative = inhibition, hits mostly inhibitors; also: nearly all actives have a fitted effect of over 60% in size
Target sequence (P51450 whole entry, looked up, the tested form may be a part): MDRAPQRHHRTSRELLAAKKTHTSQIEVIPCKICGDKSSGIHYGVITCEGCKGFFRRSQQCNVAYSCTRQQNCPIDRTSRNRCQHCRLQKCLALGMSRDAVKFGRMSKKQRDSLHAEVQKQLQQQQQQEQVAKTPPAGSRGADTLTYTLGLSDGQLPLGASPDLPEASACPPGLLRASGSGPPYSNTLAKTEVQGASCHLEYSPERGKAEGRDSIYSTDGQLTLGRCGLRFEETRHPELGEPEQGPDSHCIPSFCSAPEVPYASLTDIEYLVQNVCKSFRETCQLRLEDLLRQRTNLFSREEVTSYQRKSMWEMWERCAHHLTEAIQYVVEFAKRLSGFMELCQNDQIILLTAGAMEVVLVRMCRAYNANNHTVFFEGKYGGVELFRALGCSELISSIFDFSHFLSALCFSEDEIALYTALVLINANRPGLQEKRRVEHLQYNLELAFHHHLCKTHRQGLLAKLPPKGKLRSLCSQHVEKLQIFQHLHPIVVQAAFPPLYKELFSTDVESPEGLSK
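Luciferase reporter read in Schneider cells carrying Gal4-RORγ (mouse) and UAS-Photinus luciferase; cells given compound 1 h before 700 uM copper sulfate induction, then incubated 20 h at ambient temperature.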
PLK1 PBD inh: qHTS for Inhibitors of PLK1-PDB (polo-like kinase 1 - polo-box domain): Primary Screen; 2.8% of 360,000 active; AID 720504, 2013; Serine/threonine-protein kinase PLK1 (Homo sapiens), P53350; Potency, µM, without a hit: max response, negative = inhibition, hits mostly inhibitors; Plk1 PBD binding of FITC phosphopeptide, fluorescence polarization; also: series mostly up to about 57 µM; nearly all actives have a fitted effect of over 65% in size
ALDH1A1 block: qHTS Assay for Inhibitors of Aldehyde Dehydrogenase 1 (ALDH1A1). Aldehyde dehydrogenase 1A1 (Homo sapiens), P00352. 7.3% of 220,000 active. Potency, µM (highest dose often 75.3 µM), without a hit: at the top dose activity, negative = inhibition, most hits filed as inhibitors. AID 1030, 2008. Purified ALDH1A1, NADH fluorescence, propionaldehyde substrate; active = well fitted inhibition curve with a large enough effect, not every such curve was filed as active; inconclusive = small, poorly fitted or top-dose-only effect, or another doubt; inactive = no such curve, though single readings can be large or run the other way;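 also: plate controls were no enzyme wells and a reference inhibitor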
An asterisk follows results filed as active; ? = inconclusive; . = no result shown; [ ] = another dose, or the depositor's remark. Unless noted, calls follow the shape of the dose curve; as a rule, active = well fitted curve in the direction sought with a large enough effect; inconclusive = small, poorly fitted or top-dose-only effect, or another doubt; inactive = no such curve, though single readings can be large; an effect the other way counts as inactive or inconclusive. Unless noted, % is scaled to controls: 0 for no effect and ±100 for the full control effect; potency is read from the fitted curve at half-maximal effect.

SMILES | VP16 counter | Sfp inh | RORg inh | PLK1 PBD inh | ALDH1A1 block
c1ccc2c(c1)nnn2Cc1nnc2sc(-c3ccncc3)nn12 | -2% | 40µM* | -17% | 32µM* | ?
Nc1ncnc2c1nc(N1CCCCC1)n2[C@@H]1O[C@@H]2COP(=O)(O)O[C@H]2[C@H]1O | 0% | 17% | 4% | . | .
O=c1c2ccc(F)cc2sn1-c1ccccc1 | . | . | . | 3.4µM* | .
Cc1cc(-c2ccccc2)c2c(=O)n(-c3ccccc3)[nH]c2n1 | 17% | -14% | -32% | -5% | .
COc1cc2ccccc2cc1C(=O)NC(=S)Nc1ccc(C(=O)O)cc1 | -16% | -24% | -2% | 30µM* | .
Oc1ccc(/C=N/NC(=S)N2CCOCC2)cc1 | ? | -1% | 1.1µM* | -5% | 14µM*
COC(=O)c1cc(S(=O)(=O)N2CCC(C)CC2)ccc1F | -9% | 15% | 0% | -8% | 28µM*
CCCS(=O)(=O)NC(=O)C1(C)CCN(C(=O)Cc2cccc(OC)c2)C1 (stereo not drawn) | . | . | . | -3% | .
CC(=O)Nc1ccc2nc(NS(=O)(=O)c3ccc(C)cc3)sc2c1 | -12% | 1% | 3% | -11% | -1%
Cn1nnc(NC(=O)c2ccco2)n1 | -3% | 19% | 2% | -1% | 2%
Oc1ccc2c(ccc3[nH]cnc32)c1 | -3% | 4% | -3% | -16% | 1%
COc1ccc(OC)c(NS(=O)(=O)c2cc3c4c(c2)CCN4C(=O)CC3)c1 | . | . | . | -6% | .
Cc1cccc(NC(=O)c2ccc(NS(=O)(=O)c3cccc4cccnc34)cc2)c1 | . | . | . | 7% | .
CCN(CC)CCC(c1ccc(N(C)C)cc1)c1c(OC)cc(OC)c2c(C)cc(=O)oc12 (stereo not drawn) | -9% | -11% | ? | . | .
CC(=O)N[C@@H]1C(O)OC(CO)C(O)C1O (stereo partly drawn) | -1% | -10% | -12% | . | 5%
Cc1ccccc1C(=O)N1CCC(C(=O)N(CC(C)C)c2c(N)n(Cc3ccccc3)c(=O)[nH]c2=O)CC1 | . | . | . | -3% | .
CCOC(=O)c1nnc(-c2ccc(C)cc2)nc1Oc1ccccc1Cl | 6.3µM* | -17% | 7% | -7% | -10%
COC(=O)c1sccc1NC(=S)Nc1cc(C)ccc1OC | 16µM* | -11% | 8.9µM* | -11% | ?
COc1cccc(-n2c(CN3CCN(c4ccc(C)cc4)C(C)C3)nc3ccc([N+](=O)[O-])cc3c2=O)c1 (stereo not drawn) | -5% | ? | 5%[10 µM] | -11% | 25µM*
Oc1cc2c(cc1O)[C@H](c1ccccc1)CNCC2 | 3% | 79µM* | ? | . | 4%
COc1ccc(N2CCn3c2nc2c3c(=O)n(CCc3ccccc3)c(=O)n2C)c(OC)c1 | -2% | 12% | 7% | . | ?
Nc1nnnn1CC(=O)N/N=C/c1cccs1 | -3% | 8% | 31% | -11% | 8%
O=[N+]([O-])c1ccccc1/C=C/C=N/n1c(-c2ccco2)n[nH]c1=S | 6% | -5% | 8.9µM* | -22% | -7%
Cc1oc2c(c(=O)c1C)C(=O)CC(c1ccccc1)C2 (stereo not drawn) | -11% | -6% | -1% | -2% | -3%
CCn1c(-c2cccs2)nc2ccccc21 | -23% | 6% | -37% | -6% | ?
COCC(=O)N/N=C\c1ccc(OC/C=C/c2ccccc2)c(OC)c1 | ? | -1% | 13µM* | -4% | .
Cc1nn(C2CCS(=O)(=O)C2)c(Cl)c1/C=C/C(=O)OCC(=O)Nc1ccccc1OC(F)F (stereo not drawn) | -6% | 8% | -19% | -9% | 7%
Cc1cc(C)cc(NC(=S)N2CCN(S(=O)(=O)c3ccccc3)CC2)c1 | ? | 27% | 11µM* | -5% | .
COc1ccc(NC(=O)c2cc(S(=O)(=O)N3CCCC3)ccc2OC)cc1 | -1% | 11% | -3% | 17µM* | .
